Reference: PubChem BioAssay
Unmarked numbers belong to inactive results. No rule for the calls is given here.

The compounds below were run against Lethal factor (Bacillus anthracis) (UniProt P15917) (assay: Bacillus anthracis lethal factor inhibition, microsphere flow cytometry protease assay, validation at 10 µM (AID 588461)). Details: multiplex microsphere protease cleavage assay, active compounds read high.
Sequence of Lethal factor (Bacillus anthracis) (P15917 whole entry, looked up): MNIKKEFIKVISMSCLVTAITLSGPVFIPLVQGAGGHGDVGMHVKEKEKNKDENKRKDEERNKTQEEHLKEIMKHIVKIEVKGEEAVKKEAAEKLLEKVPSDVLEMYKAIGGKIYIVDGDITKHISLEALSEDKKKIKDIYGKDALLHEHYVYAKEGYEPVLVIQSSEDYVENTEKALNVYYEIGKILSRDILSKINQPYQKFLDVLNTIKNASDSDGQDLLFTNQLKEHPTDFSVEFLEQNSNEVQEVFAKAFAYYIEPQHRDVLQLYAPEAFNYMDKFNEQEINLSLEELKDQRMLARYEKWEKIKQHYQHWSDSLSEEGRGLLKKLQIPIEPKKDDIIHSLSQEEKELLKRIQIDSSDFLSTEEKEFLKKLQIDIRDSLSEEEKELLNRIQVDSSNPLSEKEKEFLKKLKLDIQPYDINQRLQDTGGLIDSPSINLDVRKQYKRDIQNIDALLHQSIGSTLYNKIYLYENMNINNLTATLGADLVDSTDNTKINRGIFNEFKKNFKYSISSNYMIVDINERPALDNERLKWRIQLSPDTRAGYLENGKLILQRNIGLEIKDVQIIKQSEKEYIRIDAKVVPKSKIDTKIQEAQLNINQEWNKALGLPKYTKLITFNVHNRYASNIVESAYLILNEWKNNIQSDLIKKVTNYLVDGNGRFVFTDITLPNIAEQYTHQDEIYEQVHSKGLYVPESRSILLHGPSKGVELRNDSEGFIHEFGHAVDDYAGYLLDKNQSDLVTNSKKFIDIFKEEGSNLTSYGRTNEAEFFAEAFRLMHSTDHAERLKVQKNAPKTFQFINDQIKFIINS

SMILES | inhibition [%]
COc1cccc(OC)c1C(=O)Nc1nc2ccc([N+](=O)[O-])cc2s1 | 7.5
CCCCC[C@H](O)/C=C/C1=C(CCCCCCC(=O)O)C(=O)CC1 | 2.4
CO[C@@H]1O[C@@H]2COC(c3ccccc3)O[C@@H]2[C@@H](OC)[C@@H]1O (some centres not stated) | 2.5
O=C(NCCC(c1ccccc1)c1ccco1)c1cccs1 (configuration not stated) | 3
CC(C)(C)C(=O)NC(=S)Nc1sc2c(c1C(N)=O)CCC2 | -1.2
CC(=O)CCc1oc2ccccc2c1-c1ccccc1 | -3.1
NS(=O)(=O)c1cc2c(cc1Cl)NCNS2(=O)=O | -4.7
COC(=O)C1=C(C)NC(C)=C(C(=O)OC)C1c1ccccc1[N+](=O)[O-] | 2
CCN(CC)Cc1c[nH]c2c(C(=O)OC)cccc12 | 6.7
COc1ccc(Cc2noc(CN(C)CCN3CCc4ccccc4C3)n2)cc1OC | -7.4
CN1[C@@H](CC(=O)c2ccccc2)CCC[C@H]1C[C@H](O)c1ccccc1 | -2.2
O=C(COc1ccc(F)cc1)OCCN1CCOCC1 | -5.2
COc1ccc(C2c3c(n[nH]c3C)CC(C)(O)C2C(C)=O)cc1OC (configuration not stated) | -2.7
c1ccc(CC2=NCCN2)cc1 | -4.7
C[N+]12CCC(CC1)C(OC(=O)C(O)(c1ccccc1)c1ccccc1)C2 (configuration not stated) | -0.4
CN1CC2CCCC3(C1)C(=O)NC1(CCCCC1)N=C23 (configuration not stated) | -5.3
CN(C)C(=O)C12CCC(C)(c3nc4ccccc4nc31)C2(C)C (configuration not stated) | 1.8
